Source: the supplement of paper PMC11732987, “Enantioselective OTUD7B fragment discovery through chemoproteomics screening and high-throughput optimisation” (Communications Chemistry, 2025)

These molecules were tested against T1, VCPIP1 (UniProt Q96JH7) (assay: log2 ratio of Biotin-Ahx-Ub-VS probe labelling (fragment/DMSO); higher = less target engagement (more negative = stronger competition), active = hit call of the paper (q ≤ 0.05, log2 ratio ≤ -1)). Conditions: compound concentration: 200 uM; treatment time: 3 h.
T1 sequence (whole entry): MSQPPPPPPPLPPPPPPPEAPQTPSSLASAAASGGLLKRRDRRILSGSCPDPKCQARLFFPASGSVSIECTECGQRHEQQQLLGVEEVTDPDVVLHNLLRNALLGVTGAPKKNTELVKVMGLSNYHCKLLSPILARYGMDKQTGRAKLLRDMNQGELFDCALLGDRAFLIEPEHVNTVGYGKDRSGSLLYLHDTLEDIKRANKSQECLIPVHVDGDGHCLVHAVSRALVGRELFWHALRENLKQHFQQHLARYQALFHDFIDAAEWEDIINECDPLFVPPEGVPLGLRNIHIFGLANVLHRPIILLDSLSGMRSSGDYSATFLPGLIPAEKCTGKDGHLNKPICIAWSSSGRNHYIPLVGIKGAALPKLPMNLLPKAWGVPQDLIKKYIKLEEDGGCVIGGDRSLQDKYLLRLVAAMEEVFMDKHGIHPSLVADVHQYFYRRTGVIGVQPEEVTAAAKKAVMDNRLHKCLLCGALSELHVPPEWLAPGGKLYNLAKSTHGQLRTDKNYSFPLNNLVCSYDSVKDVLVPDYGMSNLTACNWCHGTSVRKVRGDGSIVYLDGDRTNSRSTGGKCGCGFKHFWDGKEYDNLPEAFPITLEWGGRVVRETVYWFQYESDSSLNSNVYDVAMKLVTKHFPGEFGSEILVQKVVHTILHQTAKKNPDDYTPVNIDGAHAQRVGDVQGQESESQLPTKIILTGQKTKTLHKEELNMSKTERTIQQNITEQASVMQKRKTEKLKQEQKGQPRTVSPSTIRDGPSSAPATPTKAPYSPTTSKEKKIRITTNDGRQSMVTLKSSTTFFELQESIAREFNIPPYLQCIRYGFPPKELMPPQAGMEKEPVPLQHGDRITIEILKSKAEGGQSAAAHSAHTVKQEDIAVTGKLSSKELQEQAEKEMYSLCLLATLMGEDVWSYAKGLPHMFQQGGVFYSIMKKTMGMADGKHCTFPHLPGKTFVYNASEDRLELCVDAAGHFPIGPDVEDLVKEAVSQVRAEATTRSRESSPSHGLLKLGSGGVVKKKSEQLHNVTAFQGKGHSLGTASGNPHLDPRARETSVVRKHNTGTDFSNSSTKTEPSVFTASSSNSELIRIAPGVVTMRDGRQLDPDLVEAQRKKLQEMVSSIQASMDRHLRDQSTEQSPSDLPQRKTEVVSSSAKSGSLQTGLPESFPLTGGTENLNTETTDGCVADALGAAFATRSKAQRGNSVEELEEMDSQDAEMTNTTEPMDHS
Procedure: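 Competitive ABPP in HEK293T cell lysate. Lysates were treated with each chloroacetamide fragment at 200 µM for 3 h, then with Biotin-Ahx-Ub-VS (0.5 µM, 1 h), NeutrAvidin-enriched and analysed by diaPASEF LC-MS/MS. Protein LFQ was median-normalised; average log2 ratio is fragment/DMSO from an unpaired t-test (n=3 treated, n=44 DMSO). Hits: q ≤ 0.05, log2 ratio ≤ -1, unique peptides ≥ 2.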

| Compound | log2 ratio of Biotin-Ahx-Ub-VS probe labelling |
| --- | --- |
| Cl.Cn1nc2c(c1CNC(=O)CCl)CCCC2 | -1.63 (active) |
| O=C(CCl)N1CCOCCC1c1ccccc1 (stereo not given) | -0.265 (inactive) |
| O=C(CCl)N1CCC(OCc2ccccc2F)CC1 | -2.86 (active) |
| CS(=O)(=O)c1ccc(CNC(=O)CCl)cc1 | -1.22 (active) |
| Cl.O=C(CCl)N1CCC(Cc2nccs2)C1 (stereo not given) | -2.29 (active) |
| O=C(CCl)Nc1ccc(Cl)c(F)c1 | -1.86 (active) |
| O=C(CCl)N1CCN(C(=O)N2CCCCC2)CC1 | -0.906 (inactive) |
| CC(c1ccccc1)N(C)C(=O)CCl (stereo not given) | -0.328 (inactive) |
| Cc1cnc2[nH]cc(CCNC(=O)CCl)c2c1 | -1.05 (active) |
| Cc1ccc(N(C(=O)CCl)C2C=CS(=O)(=O)C2)cc1 (stereo not given) | -0.0885 (inactive) |
| Cc1nc(CN2CCN(C(=O)CCl)CC2)cs1 | -0.304 (inactive) |
| Cc1ccc(CC(CO)CNC(=O)CCl)cc1 (stereo not given) | -2.23 (active) |
| Cc1ccc(C(=O)NCCNC(=O)CCl)cc1 | -2.4 (active) |
| Cc1ccc(CNC(=O)CCl)nc1C.Cl | -2.09 (active) |
| Cc1c(C#N)c(NC(=O)CCl)n(Cc2ccco2)c1C | -2.32 (active) |
| N#Cc1ccccc1N1CCN(C(=O)CCl)CC1 | -1.53 (active) |
| Cc1ccc(C)c(NC(=O)CCl)c1 | -1.52 (active) |
| COc1ccccc1C(C)NC(=O)CCl (stereo not given) | -0.998 (inactive) |
| Cc1cc(NC(=O)CCl)n(-c2ccccc2)n1 | -0.6 (inactive) |
| CC(NC(=O)CCl)c1cc2n(n1)CCCC2.Cl (stereo not given) | -0.662 (inactive) |

| Compound | log2 ratio of Biotin-Ahx-Ub-VS probe labelling |
| --- | --- |
| O=C(CCl)N1CCOC(c2cccc(F)c2)C1 (stereo not given) | -1.67 (active) |
| Cc1ccccc1CN(C)C(=O)CCl | -1.46 (active) |
| Cl.O=C(CCl)NCc1ccnc(Oc2ccccc2F)c1 | -2.73 (active) |
| CN(CCC(O)c1ccc(Br)cc1)C(=O)CCl (stereo not given) | -2.63 (active) |
| CC(NC(=O)CCl)c1csc(-c2ccccc2)n1.Cl (stereo not given) | -2.16 (active) |
| O=C(CCl)Nc1nc(-c2cccs2)cs1 | -2.02 (active) |
| CC1CCc2onc(CNC(=O)CCl)c2C1 (stereo not given) | -1.39 (active) |
| O=C(CCl)NCC(=O)N1CCCC1 | -0.323 (inactive) |
| C#Cc1cccc(NC(=O)CCl)c1 | -2.17 (active) |
| CS(=O)(=O)N1CCCN(C(=O)CCl)CC1 | -0.326 (inactive) |
| Cc1n[nH]c(=O)c2c(NC(=O)CCl)oc(C)c12 | -0.15 (inactive) |
| NC(=O)C1CCCCN1C(=O)CCl (stereo not given) | -0.253 (inactive) |
| CC(NC(=O)CCl)c1cccc(Cl)c1 (stereo not given) | -1.59 (active) |
| O=C(CCl)N1CCC2(CCC(O)CC2)CC1 | -0.183 (inactive) |
| O=C(CCl)N1CCN(c2nc3ccccc3o2)CC1 | -0.288 (inactive) |
| CCc1c[nH]c(CNC(=O)CCl)n1.Cl | -0.554 (inactive) |
| O=C(CN1CCN(C(=O)CCl)CC1)Nc1cccc(F)c1 | -0.698 (inactive) |
| Cn1cc(CN(Cc2ccc(Cl)cc2)C(=O)CCl)cn1 | -0.623 (inactive) |
| Cc1cc(C2CCCN2C(=O)CCl)nn1C.Cl (stereo not given) | -0.866 (inactive) |
| Cl.Cn1ncc2c1CCCC2NC(=O)CCl (stereo not given) | -1.7 (active) |
